PubChem BioAssay (NCATS)
Results filed as inconclusive are left out. Calls of active or inactive are those of the source. Calls follow the shape of the dose curve; as a rule, active = well fitted curve in the direction sought with a large enough effect; inconclusive = small, poorly fitted or top-dose-only effect, or another doubt; inactive = no such curve, though single readings can be large; an effect the other way counts as inactive or inconclusive.

How the values were obtained:
MCC-13 = experiment: qHTS assay to identify novel small-molecules to repurpose for Merkel cell carcinoma treatment (AID 1296009); details: MCC and control cell lines, CellTiter-Glo viability, 72 h; series mostly up to 46 µM; also: nearly all actives have a fitted effect of over 60% in size
How it was run: (§1)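 72 hr, 37 degree celsius; NPC 8-pt / MIPE 11-pt dose response; compound pinned in DMSO; CellTiter-Glo, 10 min RT, luminescence; normalized to no-cell and DMSO controls.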

MCC-26 = experiment: as above; details: MCC and control cell lines, CellTiter-Glo viability, 72 h; series mostly up to 46 µM
How it was run: as §1

MKL-1 = experiment: as above; details: MCC and control cell lines, CellTiter-Glo viability, 72 h; series mostly up to 46 µM
How it was run: as §1

MKL-2 = experiment: as above; details: MCC and control cell lines, CellTiter-Glo viability, 72 h; series mostly up to 46 µM
How it was run: as §1

NIH3T3 = experiment: as above; details: MCC and control cell lines, CellTiter-Glo viability, 72 h; at 44.8 µM (top of the series) unless noted
How it was run: as §1

UISO = experiment: as above; details: MCC and control cell lines, CellTiter-Glo viability, 72 h; series mostly up to 46 µM
How it was run: as §1

WaGa = experiment: as above; details: MCC and control cell lines, CellTiter-Glo viability, 72 h; series mostly up to 46 µM
How it was run: as §1

C33A = experiment: Primary qHTS to identify gynecologic anti-cancer compounds using libraries of approved drugs and bioactive compounds (AID 1345084); details: Gynecologic cancer cell panel viability, ATPlite luminescence, 48 h; series mostly up to 57.5 µM; also: nearly all actives have a fitted effect of over 55% in size
How it was run: (§2)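 Five-concentration response, 48 h; readout is ATP-driven luciferase luminescence.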

CAOV3 = experiment: as above; details: Gynecologic cancer cell panel viability, ATPlite luminescence, 48 h; series mostly up to 57.5 µM
How it was run: as §2

CASKI = experiment: as above; details: Gynecologic cancer cell panel viability, ATPlite luminescence, 48 h; series mostly up to 57.5 µM
How it was run: as §2

Es-2 = experiment: as above; details: Gynecologic cancer cell panel viability, ATPlite luminescence, 48 h; series mostly up to 57.5 µM
How it was run: as §2

HeLa = experiment: as above; details: Gynecologic cancer cell panel viability, ATPlite luminescence, 48 h; series mostly up to 57.5 µM
How it was run: as §2

Hek293T = experiment: as above; details: Gynecologic cancer cell panel viability, ATPlite luminescence, 48 h, control line for the selectivity index; series mostly up to 57.5 µM
How it was run: as §2

JEG-3 = experiment: as above; details: Gynecologic cancer cell panel viability, ATPlite luminescence, 48 h; series mostly up to 57.5 µM
How it was run: as §2

OV90 = experiment: as above; details: Gynecologic cancer cell panel viability, ATPlite luminescence, 48 h; series mostly up to 57.5 µM
How it was run: as §2

PA-1 = experiment: as above; details: Gynecologic cancer cell panel viability, ATPlite luminescence, 48 h; series mostly up to 57.5 µM
How it was run: as §2

SKOV3 = experiment: as above; details: Gynecologic cancer cell panel viability, ATPlite luminescence, 48 h; series mostly up to 57.5 µM
How it was run: as §2

Tov-21-G = experiment: as above; details: Gynecologic cancer cell panel viability, ATPlite luminescence, 48 h; series mostly up to 57.5 µM
How it was run: as §2

Tov112D = experiment: as above; details: Gynecologic cancer cell panel viability, ATPlite luminescence, 48 h; series mostly up to 57.5 µM
How it was run: as §2

[1] = Drug repurposing screens with cells derived from glioblastoma tumor samples (AID 1345199); details: GBM patient neurospheres viability, ATP luminescence, 48 h; also: nearly all actives have a fitted effect of over 40% in size; also: potency is read from the fitted curve at half-maximal effect
How it was run: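 Four patient lines of CD133+ GBM neurospheres were screened at several concentrations; hits were retested in those lines plus three slower-growing GBM lines, using 48-hour treatment and ATP-based viability.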

[2] = at 45.9 µM (top of the series), tumour line B
[3] = at 45.9 µM (top of the series), tumour line D
[4] = at 46 µM (top of the series), tumour line A
[5] = at 46.1 µM (top of the series), tumour line C
[6] = at 20 µM (top of the series), tumour line C
[7] = at 21.2 µM (top of the series), tumour line B
[8] = at 21.2 µM (top of the series), tumour line D
[9] = at 21.3 µM (top of the series), tumour line A
% is scaled to controls: 0 for no effect and ±100 for the full control effect.

CN(C(=O)c1c(O)c2ccccc2n(C)c1=O)c1ccccc1
inactive: outcome (MCC-13) | outcome (MCC-26) | outcome (MKL-1) | outcome (MKL-2) | outcome (NIH3T3) | outcome (UISO) | outcome (WaGa) | outcome (C33A) | outcome (CAOV3) | outcome (CASKI) | outcome (Es-2) | outcome (HeLa) | outcome (Hek293T) | outcome (JEG-3) | Potency (OV90) | outcome (PA-1) | outcome (SKOV3) | outcome (Tov-21-G) | outcome (Tov112D) | activity, negative = cell killing [1, 2] -5.78% | activity, negative = cell killing [1, 3] -11.8% | activity, negative = cell killing [1, 4] -31.5% | activity, negative = cell killing [1, 5] -28.1%

CCCCC1(COC(=O)CCC(=O)O)C(=O)N(c2ccccc2)N(c2ccccc2)C1=O
inactive: outcome (MCC-13) | outcome (MCC-26) | outcome (MKL-1) | outcome (MKL-2) | outcome (NIH3T3) | outcome (UISO) | outcome (WaGa) | outcome (C33A) | outcome (CAOV3) | outcome (CASKI) | outcome (Es-2) | outcome (HeLa) | outcome (Hek293T) | outcome (JEG-3) | Potency (OV90) | outcome (PA-1) | outcome (SKOV3) | outcome (Tov-21-G) | outcome (Tov112D) | activity, negative = cell killing [1, 6] -5.58% | activity, negative = cell killing [1, 7] -15.2% | activity, negative = cell killing [1, 8] -10.8% | activity, negative = cell killing [1, 9] -29.7%

Cc1c(C(=O)NCCO)[n+](=O)c2ccccc2n1[O-]
inactive: outcome (MCC-13) | outcome (MCC-26) | outcome (MKL-1) | outcome (MKL-2) | outcome (NIH3T3) | outcome (UISO) | outcome (WaGa) | outcome (C33A) | outcome (CAOV3) | outcome (CASKI) | outcome (Es-2) | outcome (HeLa) | outcome (Hek293T) | outcome (JEG-3) | Potency (OV90) | outcome (PA-1) | outcome (SKOV3) | outcome (Tov-21-G) | outcome (Tov112D) | activity, negative = cell killing [1, 2] -6.85% | activity, negative = cell killing [1, 3] -27.6% | activity, negative = cell killing [1, 4] -29.3% | activity, negative = cell killing [1, 5] -6.62%

O=C(O)c1cc(=O)c2ccccc2o1
inactive: outcome (MCC-13) | outcome (MCC-26) | outcome (MKL-1) | outcome (MKL-2) | outcome (NIH3T3) | outcome (UISO) | outcome (WaGa) | outcome (C33A) | outcome (CAOV3) | outcome (CASKI) | outcome (Es-2) | outcome (HeLa) | outcome (Hek293T) | outcome (JEG-3) | Potency (OV90) | outcome (PA-1) | outcome (SKOV3) | outcome (Tov-21-G) | outcome (Tov112D) | activity, negative = cell killing [1, 2] -4.66% | activity, negative = cell killing [1, 3] -22.4% | activity, negative = cell killing [1, 4] -22.8% | activity, negative = cell killing [1, 5] -14.3%

CCOC(N)=O
inactive: outcome (MCC-13) | outcome (MCC-26) | outcome (MKL-1) | outcome (MKL-2) | outcome (NIH3T3) | outcome (UISO) | outcome (WaGa) | outcome (C33A) | outcome (CAOV3) | outcome (CASKI) | outcome (Es-2) | outcome (HeLa) | outcome (Hek293T) | outcome (JEG-3) | Potency (OV90) | outcome (PA-1) | outcome (SKOV3) | outcome (Tov-21-G) | outcome (Tov112D) | activity, negative = cell killing [1, 2] -14.9% | activity, negative = cell killing [1, 3] 19.2% | activity, negative = cell killing [1, 4] -11.2% | activity, negative = cell killing [1, 5] -16.1%

NC(N)=NS(=O)(=O)c1ccc(N)cc1
inactive: outcome (MCC-13) | outcome (MCC-26) | outcome (MKL-1) | outcome (MKL-2) | outcome (NIH3T3) | outcome (UISO) | outcome (WaGa) | outcome (C33A) | outcome (CAOV3) | outcome (CASKI) | outcome (Es-2) | outcome (HeLa) | outcome (Hek293T) | outcome (JEG-3) | Potency (OV90) | outcome (PA-1) | outcome (SKOV3) | outcome (Tov-21-G) | outcome (Tov112D) | activity, negative = cell killing [1, 6] 3.63% | activity, negative = cell killing [1, 7] -6.02% | activity, negative = cell killing [1, 8] 9.81% | activity, negative = cell killing [1, 9] 6.37%

C=CCN1C[C@H](C(=O)N(CCCN(C)C)C(=O)NCC)C[C@@H]2c3cccc4[nH]cc(c34)C[C@H]21
inactive: outcome (MCC-13) | outcome (MCC-26) | outcome (MKL-1) | outcome (MKL-2) | outcome (NIH3T3) | outcome (UISO) | outcome (WaGa) | outcome (C33A) | outcome (CAOV3) | outcome (CASKI) | outcome (Es-2) | outcome (HeLa) | outcome (Hek293T) | outcome (JEG-3) | Potency (OV90) | outcome (PA-1) | outcome (SKOV3) | outcome (Tov-21-G) | outcome (Tov112D) | activity, negative = cell killing [1, 2] -13.1%

C[N+](C)(C)CC(O)CC(=O)[O-] (centres undefined)
inactive: outcome (MCC-13) | outcome (MCC-26) | outcome (MKL-1) | outcome (MKL-2) | outcome (NIH3T3) | outcome (UISO) | outcome (WaGa) | outcome (C33A) | outcome (CAOV3) | outcome (CASKI) | outcome (Es-2) | outcome (HeLa) | outcome (Hek293T) | outcome (JEG-3) | Potency (OV90) | outcome (PA-1) | outcome (SKOV3) | outcome (Tov-21-G) | outcome (Tov112D) | activity, negative = cell killing [1, 2] -2.63% | activity, negative = cell killing [1, 3] -13.3% | activity, negative = cell killing [1, 5] -12.8%

CC(=O)N(CC(O)CO)c1c(I)c(C(=O)NCC(O)CO)c(I)c(C(=O)NCC(O)CO)c1I (centres undefined)
inactive: outcome (MCC-13) | outcome (MCC-26) | outcome (MKL-1) | outcome (MKL-2) | outcome (NIH3T3) | outcome (UISO) | outcome (WaGa) | outcome (C33A) | outcome (CAOV3) | outcome (CASKI) | outcome (Es-2) | outcome (HeLa) | outcome (Hek293T) | outcome (JEG-3) | Potency (OV90) | outcome (PA-1) | outcome (SKOV3) | outcome (Tov-21-G) | outcome (Tov112D) | activity, negative = cell killing [1, 2] -2.73% | activity, negative = cell killing [1, 3] -8.17% | activity, negative = cell killing [1, 4] -31.6% | activity, negative = cell killing [1, 5] -23.8%

CN1CCCN=C1COC(=O)C(O)(c1ccccc1)C1CCCCC1 (centres undefined)
active: Potency ([1]; tumour line A) 11.2 µM
inactive: outcome (MCC-13) | outcome (MCC-26) | outcome (MKL-1) | outcome (MKL-2) | outcome (NIH3T3) | outcome (UISO) | outcome (WaGa) | outcome (C33A) | outcome (CAOV3) | outcome (CASKI) | outcome (Es-2) | outcome (HeLa) | outcome (Hek293T) | outcome (JEG-3) | Potency (OV90) | outcome (PA-1) | outcome (SKOV3) | outcome (Tov-21-G) | outcome (Tov112D) | activity, negative = cell killing [1, 2] -22.5% | activity, negative = cell killing [1, 3] -25.7% | activity, negative = cell killing [1, 5] -4.53%

NC(=O)NC1NC(=O)NC1=O (centres undefined)
inactive: outcome (MCC-13) | outcome (MCC-26) | outcome (MKL-1) | outcome (MKL-2) | outcome (NIH3T3) | outcome (UISO) | outcome (WaGa) | outcome (C33A) | outcome (CAOV3) | outcome (CASKI) | outcome (Es-2) | outcome (HeLa) | outcome (Hek293T) | outcome (JEG-3) | Potency (OV90) | outcome (PA-1) | outcome (SKOV3) | outcome (Tov-21-G) | outcome (Tov112D) | activity, negative = cell killing [1, 6] 1.99% | activity, negative = cell killing [1, 7] 4.84% | activity, negative = cell killing [1, 8] -17.3% | activity, negative = cell killing [1, 9] -7.96%
